For 53 molecules, Potency results are on record in PubChem BioAssay AID720708 (National Center for Advancing Translational Sciences (NCATS), 2013).

About 660 (0.18%) of roughly 360,000 compounds were called active. Another 2% or so got no clear call; they are omitted. The call rests on the fitted dose curve; in most records, active means well fitted inhibition curve with a large enough effect; inconclusive means small, poorly fitted or top-dose-only effect; inactive means no such curve, though single readings can be large or run the other way. What follows is part of a selection rich in actives, with near analogues and random picks from the rest. A call without a number means that no potency is given here.
Potency means the concentration at half of the fitted maximal effect.

This experiment deals with Rap guanine nucleotide exchange factor 4 (Homo sapiens) (UniProt Q8WZA2). The experiment is described as follows: qHTS for Antagonist of cAMP-regulated guanine nucleotide exchange factor 2 (EPAC2): primary screen. Further: nearly all actives have a fitted effect of over 45% in size. The conditions noted are these: EPAC2 GEF exchange of Rap1B-BODIPY-GDP, fluorescence; series mostly up to 114 µM. An excerpt: In multi-cellular eukaryotic organisms, the effects of cAMP are transduced by two ubiquitously-expressed intracellular cAMP receptors, the classic protein kinase A/cAMP-dependent protein kinase (PKA/cAPK) and the more recently discovered exchange protein directly activated by cAMP/cAMP-regulated guanine nucleotide exchange factor (EPAC/cAMP-GEF). Both PKA and EPAC are ubiquitously expressed in all tissues, and an increase in intracellular cAMP levels will lead to the activation of both PKA and EPAC. Therefore, careful dissections of the individual role and relative contribution of EPAC and PKA within the overall cAMP signaling in various model systems are critical for further elucidating the mechanism of cAMP signaling. To date no EPAC-specific antagonists and agonist, as well as isoform-specific agonists have been reported, and developing EPAC-specific pharmacological probes to determine the physiological functions that EPAC play in the overall cAMP-mediated signaling remains a major challenge within the research field. Furthermore, identified regulators of EPAC may lead to new mechanism-based therapeutic strategies specifically targeting the EPAC / cAMP-signaling components as EPAC has been implicated to play important roles in major human pathological conditions such as diabetes, heart disease, and cancer.
Rap guanine nucleotide exchange factor 4 (Homo sapiens), sequence (Q8WZA2 whole entry, looked up): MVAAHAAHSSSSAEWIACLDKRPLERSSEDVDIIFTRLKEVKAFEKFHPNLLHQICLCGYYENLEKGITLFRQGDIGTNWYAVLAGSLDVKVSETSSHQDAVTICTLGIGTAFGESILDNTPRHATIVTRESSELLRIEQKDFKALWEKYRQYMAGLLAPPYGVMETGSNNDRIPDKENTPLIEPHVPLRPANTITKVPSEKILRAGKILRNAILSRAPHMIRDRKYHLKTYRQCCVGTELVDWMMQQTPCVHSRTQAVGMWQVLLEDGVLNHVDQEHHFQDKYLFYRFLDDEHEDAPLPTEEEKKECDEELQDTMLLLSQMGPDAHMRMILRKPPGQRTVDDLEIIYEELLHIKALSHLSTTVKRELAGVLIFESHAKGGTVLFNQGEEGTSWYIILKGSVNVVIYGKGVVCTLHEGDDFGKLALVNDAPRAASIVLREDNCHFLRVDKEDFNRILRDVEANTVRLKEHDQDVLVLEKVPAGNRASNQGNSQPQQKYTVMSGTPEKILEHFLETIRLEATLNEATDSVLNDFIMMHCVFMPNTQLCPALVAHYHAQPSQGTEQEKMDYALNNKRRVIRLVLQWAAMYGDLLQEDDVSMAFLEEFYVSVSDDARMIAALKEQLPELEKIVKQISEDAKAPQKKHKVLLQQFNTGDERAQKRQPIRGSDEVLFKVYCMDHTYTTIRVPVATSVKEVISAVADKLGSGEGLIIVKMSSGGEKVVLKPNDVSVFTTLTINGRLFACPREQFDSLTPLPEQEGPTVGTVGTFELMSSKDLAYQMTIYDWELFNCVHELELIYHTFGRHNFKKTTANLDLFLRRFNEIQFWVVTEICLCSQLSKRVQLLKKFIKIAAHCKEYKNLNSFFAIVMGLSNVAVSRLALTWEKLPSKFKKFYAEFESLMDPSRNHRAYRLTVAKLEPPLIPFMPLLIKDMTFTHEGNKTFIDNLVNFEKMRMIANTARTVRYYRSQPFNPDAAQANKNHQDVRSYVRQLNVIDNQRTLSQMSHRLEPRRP
This qHTS will be used to screen the Molecular Libraries Small Molecule Repository (MLSMR) as a concentration-titration series using the NCGC unique quantitative screening (qHTS) platform to find inhibitors for EPAC2. In addition, this assay will also be used as a counterscreen for the EPAC1 qHTS. This fluorescent based assay is developed and validated for EPAC2 that measures exchange using EPAC effector Rap1 complex with BODIPY-GDP, a GDP analog with a tethered fluorophores. Inhibitors are identified by monitoring the change in fluorescence signal as the exchanged free BODIPY-GDP has a reduced fluorescence compared to Rap1-bound BODIPY-GDP. Decrease in signal (inhibition) is the desired outcome for the EPAC2 antagonist while no activity in this assay is desired for the EPAC1 antagonist counterscreen.
NIH Chemical Genomics Center [NCGC]
NIH Molecular Libraries Probe Centers Network [MLPCN]
Assay Submitter (PI): Xiaodong Cheng, The University of Texas, Medical Branch
Briefly, three uL of reagents (100 nM EPAC2, 250 nM RAP1B-BODIPY-GDP, 50 uM GDP) were dispensed into a 1536-well Greiner black solid-bottom medium binding assay plate. Controls and test compounds (23 nL) were transferred to the plate via a Kalypsys pin tool equipped with a 1536-pin array. The plates were centrifuged at 1,000 rpm for 15 seconds followed by 5 minute incubation at room temperature. The assay plates were read at 5 minute intervals for 30 minutes in the ViewLux plate reader using 480nm excitation and 540nm emission filters. The results were normalized to the agonist positive control ATA and DMSO.
Background: In qHTS, concentration-response curves come from the screen itself.
On to `CO[C@@H]1CN(C)C(=O)c2cc(NC(=O)C3CC3)ccc2OC[C@H](C)N(C(=O)CN2CCOCC2)C[C@@H]1C`, for which the Potency result was “inactive”.

As for `COc1ccc(NC(=O)CNC(=O)Cn2ccc3ccccc3c2=O)c(OC)c1`, the Potency result is “inactive”.

Take `C#CCOCCOCCOCCNc1nc(N2CCN(C(=O)C([C@@H](C)O)n3cc([C@@H](N)CCCCN)nn3)CC2)nc(N2CCN(C(=O)[C@H](CCCCN)n3cc(CN)nn3)CC2)n1` (stereo partly drawn): the Potency entry was “inactive”.

`Cc1ccc(C)c(-n2ccnc2SCC(N)=O)c1`: the Potency result was “inactive”.

For the molecule `COc1ccccc1C1CC(=O)n2c(nc(-c3ccccc3)c2-c2ccccc2)S1` (stereo not drawn), the Potency entry was “inactive”.

As to `CCOC(=O)[C@]12CCCC=C1N(CCC1=CCCCC1)C(=O)[C@H](CC(=O)N1CCN(C(=O)c3ccco3)CC1)C2`, the Potency entry was “inactive”.

On to `Cc1cc(NC(=O)Cn2nc(C(F)(F)F)c3c2CCCC3)no1`, for which the Potency result is “inactive”.

With `C#CCOCCOCCOCCNc1nc(N2CCN(C(=O)[C@H](CCCCN)n3cc([C@@H](N)C(C)CC)nn3)CC2)nc(N2CCN(C(=O)[C@H](Cc3ccc(O)cc3)n3cc([C@@H](N)C(C)CC)nn3)CC2)n1` (stereo partly drawn), the Potency entry is “inactive”.

`Nc1nc(SCC(=O)NN(c2ccccc2)c2ccccc2)n[nH]1`: the Potency result was “inactive”.

On to `Cn1ccc(=Nc2ccc(NC(=O)c3ccc(N=c4ccn(C)c5ccc([N+](=O)[O-])cc45)cc3)cc2)cc1`, for which the Potency was 22.4 µM (active).

Turning to `CCOC(=O)c1cc(S(=O)(=O)NCCc2ccc(OC)c(OC)c2)cn1C`, the Potency result was “inactive”.

With `CC(C)N(C(=O)Cn1cc(S(=O)(=O)CC(=O)N2CCOCC2)c2ccccc21)C(C)C`, the Potency result is “inactive”.

`COc1ccc(CNC(=O)C(=O)NCC2OCCN2C(=O)c2ccc(OC)cc2)cc1` (stereo not drawn): the Potency result was “inactive”.

On to `O=c1cccc(-c2ccc(Br)cc2)o1`, for which the Potency result is “inactive”.

As to `O=C(Cn1cc(C(=O)C2CC2)c2ccccc21)Nc1ccccc1Cl`, the Potency result is “inactive”.

`COc1ccc(-c2cn[nH]c2-c2ccc(OC)cc2)cc1`: the Potency result is “inactive”.

As for `CC1(C(=O)Nc2ccc3c(c2)OCCO3)CN(S(C)(=O)=O)CC(=O)N1Cc1cccc(F)c1` (stereo not drawn), the Potency result is “inactive”.

Take `CCC(CC)C(C(=O)NC1CCCC1)N1CCN(c2cc(C)nc3ccccc23)CC1` (stereo not drawn): the Potency entry was “inactive”.

In the case of `CCOC(=O)N1CCN(C(=O)CSc2nc(C)nc3c2c(=O)n(C)c(=O)n3C)CC1`, the Potency entry was “inactive”.

For `O=c1[nH]cnc(O)c1C(c1ccc(F)cc1)c1c(O)nc[nH]c1=O`, the Potency result was “inactive”.

Consider `O=C(c1cccc(S(=O)(=O)N2CCCC2)c1)N(Cc1ccco1)C1CCS(=O)(=O)C1` (stereo not drawn), for which the Potency result is “inactive”.

`N#Cc1c(-c2ccccc2)nc(SCc2cccc(C(F)(F)F)c2)[nH]c1=O`: the Potency is 39.8 µM (active).

As for `COc1ccc(-c2c(C(C)=O)c(C)nc3sc4c(=O)n(-c5ccc(C)cc5)nnc4c23)cc1`, the Potency result was “inactive”.

Regarding `COc1ccc(CN(C)C(=O)CC(c2ccccc2)c2ccccc2)cc1`, the Potency was 50.1 µM (active).

Regarding `COc1ccc(-c2ccc(CN3C(CC(C)C)C(=O)N(Cc4cn(CC5CCCCC5)nn4)CCS3(=O)=O)cc2)cc1` (stereo not drawn), the Potency result was “inactive”.

Take `COc1ccc(/C=C2\SC(=N)N(c3ccc(F)cc3)C2=O)cc1`: the Potency result was “inactive”.

For the molecule `COCCn1nnnc1CN1CCC(NC(=O)Nc2cccc(OC)c2)CC1`, the Potency entry is “inactive”.

As to `CCCCCNC(=O)C(c1ccc(OC)cc1)n1c(=O)c(-c2ccccc2)nc2ccccc21` (stereo not drawn), the Potency entry was “inactive”.

Take `N#C[C@]1(S(=O)(=O)c2ccccc2)C[C@@H]2ON=C(c3cccc(Br)c3)[C@@H]2C1`: the Potency entry was “inactive”.

Regarding `COC(=O)[C@@]12C[C@@H](CC(=O)N3CCCCC3)C(=O)N(Cc3ccc4c(c3)OCO4)C1=CCC(C)(C)C2`, the Potency entry was “inactive”.

Regarding `CC(=O)CSc1nc(CCc2ccccc2)c(C#N)c(=O)[nH]1`, the Potency entry was “inactive”.

As to `FC(F)(F)c1cccc(-c2nc3ccccc3n2C(c2ccccc2)c2nc3ccccc3[nH]2)c1` (stereo not drawn), the Potency entry was “inactive”.

With `CNC(=O)c1csc(Cc2c(Cl)sc3ccc(Cl)cc23)n1`, the Potency is 8.91 µM (active).

With `COc1cc(OC)cc(C(=O)Nc2nnc(SCC(=O)NCC3CCCO3)s2)c1` (stereo not drawn), the Potency result is “inactive”.

As to `COc1ccc(C(=O)c2c(C)oc3cc([N+](=O)[O-])c(O)c([N+](=O)[O-])c23)cc1`, the Potency result is “inactive”.

Turning to `CC1(C(=O)NS(=O)(=O)c2cccc(OC(F)F)c2)CCN1C(=O)COc1ccc(Cl)cc1` (stereo not drawn), the Potency entry was “inactive”.

For the molecule `CCOC(=O)[C@]12CCCC=C1N(Cc1ccc(Cl)cc1Cl)C(=O)[C@H](CC(=O)N1CCCCC1)C2`, the Potency entry is “inactive”.

With `C[C@@H]1CN([C@@H](C)CO)S(=O)(=O)c2ccc(C#Cc3cccc(F)c3)cc2O[C@H]1CN(C)S(=O)(=O)c1cn(C)cn1`, the Potency entry is “inactive”.

For the molecule `Cc1cccc(C)c1NC(=O)C(c1cccc2ccccc12)n1c(=O)c(-c2ccco2)nc2ccccc21` (stereo not drawn), the Potency result was “inactive”.

`O=[N+]([O-])c1cc(Cl)cc(/C=N/NC(=S)Nc2cc(S(=O)(=O)N3CCOCC3)ccc2Cl)c1O`: the Potency is 56.2 µM (active).

Turning to `COc1ccc(C(C)NC(=O)C23CC4CC(CC(C4)C2)C3)cc1` (stereo not drawn), the Potency entry is “inactive”.

As for `Cc1oc2cc(Br)c(O)c(Br)c2c1C(=O)c1ccccc1`, the Potency is 28.2 µM (active).

`O=C(COC(=O)c1cccc(Cl)c1Cl)NC1CCCCCC1`: the Potency result was “inactive”.

Take `O=C(COc1nc2ccccc2nc1N1CCOCC1)NCC(F)(F)F`: the Potency result was “inactive”.

Consider `CN(C(=O)CSc1nnc(N)s1)c1c(N)n(Cc2ccccc2)c(=O)[nH]c1=O`, for which the Potency result is “inactive”.

`COc1ccc(NC(=O)C(C)N2c3cccc4cccc(c34)S2(=O)=O)c(OC)c1` (stereo not drawn): the Potency result is “inactive”.

In the case of `C/C(=N\N(C)C)c1ccc(OCCOc2ccc([N+](=O)[O-])cc2)cc1`, the Potency result was “inactive”.

As for `Cc1ccc(C(C(=O)NC2CCCCC2)N(C(=O)c2csnn2)C2CC2)o1` (stereo not drawn), the Potency entry is “inactive”.

On to `CCC1CCCCN1CCNS(=O)(=O)c1ccc2c(c1)CCN2C(C)=O` (stereo not drawn), for which the Potency entry is “inactive”.

As for `CCO/C([O-])=N/c1c[n+](N2CCOCC2)no1`, the Potency result was “inactive”.

In the case of `CC(C)Nc1ccc(-n2nc3ccccc3[n+]2[O-])cc1`, the Potency result is “inactive”.

As to `CC(=O)Nc1ccc(SC[C@H](Cc2ccccc2)N2CC[C@@H](C)CCC2=O)cc1`, the Potency result is “inactive”.

As to `CC(C)(C)NC(=O)C(CCc1ccccc1)n1c(=O)c(-c2ccccc2)nc2ccccc21` (stereo not drawn), the Potency entry is “inactive”.
